# Screening data as filed in PubChem.
# An excerpt weighted towards active compounds, which were near 1.2% of everything screened.
# Bcl-xL primary: Bcl-xL (human) inhibition; inhibition, % at 10.9 µM; AID 2129; Q07817; 0.7% of 320,000 active; GST-Bcl-xL / FITC-Bim BH3 peptide fluorescence polarization;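 active = inhibition above the mean of all tested compounds plus 3 SD, cutoff set per campaign, cut at about 30% in these data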;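 note: 0% = DMSO wells and 100% = unlabeled Bim-BH3 peptide competitor; inhibitors lower millipolarization by displacing the labeled peptide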
# Cardiac RTF inh: cardiac RTF calcium desensitization; P19429+P45379; IANBD-labeled cardiac RTF, Ca2+ fluorescence; inhibition, % at 7.15 µM; 0.12% of 340,000 active; AID 493244;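 active = inhibition above the mean inhibition of all tested compounds plus 3 SD, cut at about 17% in these data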;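 note: assay run at fixed EC70 calcium of 1.6 mM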
# E coli Lon inh: inhibits E. coli Lon protease; P0A9M0; purified E. coli Lon protease, fluorescence polarization; inhibition, % at 7.94 µM; 0.42% of 360,000 active; AID 602123; in the data active = inhibition above about 13%, passing the limit was not always enough;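 note: 0% = enzyme with probe and DMSO and 100% = no enzyme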
# RTF Ca sens act: cardiac RTF calcium sensitization; P19429+P45379; IANBD-labeled TnC RTF fluorescence at EC20 calcium; 0% EC20 calcium, 100% full calcium; activation, % at 7.2 µM; 0.24% of 340,000 active; AID 493008;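 active = activation above the mean over all tested compounds plus 3 SD, cut at about 30% in these data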;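 note: rise in fluorescence read as greater calcium sensitivity of cardiac thin filaments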
# GLD-1 RNA inh: GLD-1-TGE RNA interaction inhibition (C. elegans); inhibition, % at 5.96 µM; Q17339; 0.44% of 320,000 active; purified GLD-1 + fluorescein TGE RNA, fluorescence polarization;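 active = percent inhibition above a per-plate cutoff, the plate mean of test compounds plus 3 SD, cut at about 30% in these data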;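 note: 0% = DMSO wells with GLD-1 and probe and 100% = wells lacking GLD-1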
# Target sequence (Q17339 whole entry, looked up): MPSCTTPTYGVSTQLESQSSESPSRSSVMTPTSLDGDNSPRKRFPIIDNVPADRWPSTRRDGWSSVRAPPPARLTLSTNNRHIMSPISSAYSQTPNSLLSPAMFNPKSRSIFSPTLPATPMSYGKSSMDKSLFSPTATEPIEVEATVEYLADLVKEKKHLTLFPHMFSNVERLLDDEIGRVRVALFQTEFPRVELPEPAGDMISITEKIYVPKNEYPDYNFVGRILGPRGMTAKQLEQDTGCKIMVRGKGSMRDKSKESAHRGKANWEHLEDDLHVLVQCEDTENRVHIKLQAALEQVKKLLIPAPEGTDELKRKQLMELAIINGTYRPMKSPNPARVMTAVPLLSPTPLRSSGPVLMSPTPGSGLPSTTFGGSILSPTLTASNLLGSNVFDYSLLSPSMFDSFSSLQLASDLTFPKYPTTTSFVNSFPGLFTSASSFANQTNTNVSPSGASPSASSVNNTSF
# Numbers without * were called inactive; i = inactive; / = no result given.
SMILES,Bcl-xL primary,Cardiac RTF inh,E coli Lon inh,RTF Ca sens act,GLD-1 RNA inh
CCOc1ccccc1NCN1C(=O)c2ccccc2C1=O,/,/,-0.2,/,/
Cc1cccc(C)c1Nc1c(-c2ccsc2)nc2ncccn12,5.5,0.1,2.8,-8.6,-3.9
CC(C)(C)c1cc[n+](-c2nc([O-])sc2C=O)cc1,19.4,6.2,0.3,-2.9,2.1
O=C(CC1CCCC1)N1CCN(S(=O)(=O)c2ccccc2)CC1,6.3,-124.5,2.3,33.4*,-2.1
CC(C)(C)S(=O)(=O)N1C[C@@H]2CC/C=C\C/C(c3ccccc3)=C\2[C@H]1CCO,/,-5.2,0.7,0.4,/
CN(C)c1ncnc2c1NC1=C(S2)C(=NCCCC(=O)O)CC(C)(C)C1,32.3*,-19.4,6.1,13.6,3.1
Cc1noc(C)c1CCC(=O)NC1CCCN(Cc2ccc(Cl)cc2)C1 (stereo not given),5.4,-1.5,-5.9,1.6,4.9
CC(Sc1nc(N2CCOCC2)c2c(c1C#N)CC(C)(C)OC2)C(=O)O (stereo not given),31.3*,-1.7,-18.3,-8.4,-10.2
Cc1cc(/C=C(\C#N)c2nc3ccccc3[nH]2)c(C)n1C,110.0*,-10.7,8.7,-0.8,133.5*
CC(C)(C)NC(=O)NC(=O)CN1CCc2ccccc21,1.6,-3.9,-9.8,0.2,0.9
O=C(O)c1ccc(NS(=O)(=O)c2ccc3c(c2)C(=O)c2ccccc2C3=O)cc1,37.2*,/,6.5,/,22.0
NC(=O)Cn1c(=O)n(Cc2ccco2)c(=O)c2c3c(sc21)CCCCC3,33.8*,-20.9,-7.2,-1.7,5.9
N#CCc1cnc2ccccc2n1,81.7*,-8.0,2.7,3.3,59.9*
O=C(c1ccc[nH]1)N1O[C@@H]2C=C[C@H]1C2,/,-5.9,-0.5,-0.4,/
COc1ccccc1NC(=O)N(CCN1CCOCC1)Cc1cc2cc(C)cc(C)c2[nH]c1=O,1.7,-14.9,5.8,2.1,4.0
O=[N+]([O-])c1c(NCCCO)cc(SCc2ccco2)c2nonc12,31.4*,-8.5,12.7,1.5,5.1
O=[N+]([O-])c1cccc(S(=O)(=O)Nc2nc3ccccc3nc2Nc2cccc(S(=O)(=O)N3CCCCC3)c2)c1,/,-20.6,0.4,-5.5,/
CCCOC(=O)C1=C(C)N(C)C(=O)NC1c1cc2c(cc1[N+](=O)[O-])OCO2 (stereo not given),42.5*,-8.4,1.9,4.0,15.3
COc1ccc(C(O)(CC(C)C)C(CN2CCOCC2)c2ccccc2)cc1 (stereo not given),47.0*,2.9,-5.3,-2.9,3.6
O=C(NC(=S)NCc1cccnc1)c1ccccc1F,0.7,6.9,-1.8,-1.3,1.0
Cc1cn([C@H]2C[C@H](O)[C@@H](CCC(=O)NCCCc3ccccc3)O2)c(=O)[nH]c1=O,/,/,-13.4,/,/
CC(=O)c1ccc(NC(=O)c2cccc(N3C(=O)c4ccccc4C3=O)c2)cc1,3.2,3.2,4.1,-4.9,-3.8
Cc1cccc[n+]1C1C(c2ccccc2)C(C#N)=C(C(=C=[N-])C#N)NC1(O)C1CC1 (stereo not given),43.6*,-8.1,5.9,2.3,18.4
Cc1ccc(CNC(=O)CC(C)S(=O)(=O)c2ccc3c(c2)NC(=O)CO3)cc1 (stereo not given),0.1,0.2,0.5,3.1,-0.2
N#CC12C(N)=NC3(OCCO3)C1(C#N)C1=C(CCC1)NC2c1ccccc1 (stereo not given),34.8*,-4.2,1.5,1.6,63.4*
SMILES,Bcl-xL primary,Cardiac RTF inh,E coli Lon inh,RTF Ca sens act,GLD-1 RNA inh
CCOC(=O)NCc1ccc2c(c1)cc(C)n2C,24.1,-2.8,4.0,3.4,21.9
COc1ccc(C2C(C(=O)c3cccs3)=C(O)C(=O)N2c2nnc(C)s2)cc1OC (stereo not given),83.7*,-70.8,37.5*,80.1*,69.7*
NC(=O)c1ccccc1Nc1nc2nc3ccccc3c(=O)n2cc1Br,31.1*,/,/,/,27.6
OC(c1ccccc1)c1ncc(-c2cccc(C(F)(F)F)c2)[nH]1 (stereo not given),/,/,-2.4,/,/
CCN(CC)c1ccc(/C=C/C(=O)C2C(=O)C=C(C)OC2=O)cc1 (stereo not given),76.2*,-122.0,-244.0,128.4*,-102.4
c1ccc(Nc2ccc3c4c(cccc24)CC3)cc1,11.3,-93.5,-203.2,51.6*,-9.1
Cc1ccc(CNC(=O)CC(C)S(=O)(=O)c2ccc3c(c2)NC(=O)CS3)o1 (stereo not given),84.6*,-27.2,-31.5,16.0,45.6*
CN1C2CCC1/C(=C/c1cccn1C)C(=O)/C2=C\c1cccn1C,-30.9,-289.7,-148.5,367.2*,-110.6
CCN(C(=O)COC(=O)CC(C)c1ccccc1)c1c(N)n(Cc2ccccc2)c(=O)[nH]c1=O (stereo not given),-1.4,3.0,4.9,-6.9,-1.4
CC(C)OCCCNC(=O)Cc1ccc(F)cc1,-1.8,5.0,-2.9,3.9,3.3
CCCCc1cc(=O)oc2cc(C)cc(OCC(=O)Nc3cccnc3)c12,-0.4,-3.8,-0.9,0.2,4.8
O=C(CSc1nnc(-c2ccco2)c(-c2ccco2)n1)Nc1ccccc1,24.6,1.4,157.4*,-5.6,6.1
Cc1ccc2oc(C(=O)Nc3nnc(CC(C)C)s3)c(C)c2c1,-0.6,-3.2,-8.3,0.2,0.3
O=C1c2cccc3c(N4CCCCC4)ccc(c23)C(=O)N1c1ccc(O)cc1,54.1*,-194.4,-52.6,115.5*,36.4*
CC(C)N(Cc1ccccc1)C(=O)COC(=O)c1c(F)cccc1F,/,0.7,-0.8,-6.7,0.4
COc1ccccc1OCCCOc1ccc([N+](=O)[O-])cc1Cl,6.2,-6.7,-9.9,-5.2,-0.5
COc1cccc(/C=C/C(=O)OCC(=O)N2c3ccccc3CC2C)c1OC (stereo not given),/,-5.0,-3.6,-15.2,/
CCOC(=O)c1cc2occc2n1CC(=O)N1CCCc2ccccc21,3.6,-1.0,-7.8,0.8,2.4
CC(=O)C1=C(C)OC(N)=C(C#N)C1c1ccncc1 (stereo not given),30.3*,-10.8,-5.6,-2.8,17.6
COc1ccc(CNCC(O)(c2ccc(Cl)cc2)c2ccc(Cl)cc2)cc1OC,-2.2,-1.9,-4.6,-1.6,9.7
CCOc1ccc(N(CC(=O)Nc2ccccc2C(=O)NC(C)CC)S(C)(=O)=O)cc1 (stereo not given),4.6,-2.9,-4.1,2.5,-2.0
C=CCc1c(C)nc(SC(C)C)[nH]c1=O,3.3,-4.4,-1.3,-0.5,-0.7
Cc1cccc(NC(=O)CSc2nnc(CSc3nc(C)cc(C)n3)o2)c1,31.0*,5.8,-0.1,-2.9,2.4
CCn1cc(C(=O)O)c(=O)c2cc(F)c(N/N=C/c3ccccc3)cc21,-1.9,3.2,-6.3,0.2,-2.3
